High-throughput results: PubChem, several laboratories
KKLEB tox: cytotoxicity in KKLEB CF airway cells, primary screen, cytotoxicity control for CF NF-kB inhibitor project, cell-based, uHTS, fluorescence assay plates; KKLEB CF airway cells viability, ATPlite luminescence, overnight; active compounds read low; cells stimulated with P. aeruginosa culture filtrate; activity change (cytotoxicity), % at 5 µM; actives 0.36% (n = 360,000);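 active = corrected activity change at or below -50% at 5 µM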
Peg3 promoter: Peg3 promoter-driven luciferase inhibitors, primary screen, cell-based, HeLa, luciferase luminescence | HeLa PEG-Prom luciferase reporter, overnight | inhibition, % at 20 µM | actives 1.7% (n = 360,000);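 active = inhibition of at least 50% at 20 µM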
TRPM1 prom inh: inhibitors of MITF-dependent TRPM1 promoter reporter, primary screen, cell-based, SK-MEL-5, single point, luciferase. SK-MEL-5 TRPM1 promoter luciferase, 24 h. inhibition, % at 12.5 µM. actives 0.83% (n = 330,000). AID 488899, 2010;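 active = mean inhibition across replicates of 60% or more, whatever share of single replicates reaches that level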
LMP1 NFkB inh: EBV LMP1-driven NF-kappaB luciferase reporter inhibitors, primary screen, cell-based, luminescence, single point; inhibition, % at 12.5 µM; actives 0.69% (n = 350,000); AID 504558, 2011; LMP1-induced NF-kappaB luciferase reporter cells; in the data active = inhibition above about 41%
CF NFkB block: inhibitors of PAF-induced NF-kB signaling, primary screen, cell-based, GFP fluorescence, uHTS; KKLEB NF-kB-GFP reporter, GFP fluorescence overnight; inhibition, % at 5 µM; actives 0.86% (n = 360,000); AID 588850, 2011;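 active = at least 50% inhibition at 5 µM, scaled per plate between neutral and stimulator controls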;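 note: PAF is a Pseudomonas aeruginosa culture filtrate used as stimulus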
HIF-2a inh: HIF-2a reporter inhibitors, primary screen, luminescence, 786-0 RCC cells. 786-0 RCC cells HIF-2a reporter, luciferase luminescence, overnight. inhibition, % at 18.8 µM. actives 0.72% (n = 360,000);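 active = inhibition of the luminescence signal of 40% or more relative to plate controls, in a single-dose primary screen at 18.75 µM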
Of the large screens only hits and unclear results are named; the others gave an inactive call. Rows were chosen to be rich in hits. Some 3% of all compounds tested hit in one or more screens of this group.

Cc1ccc2ccccc2c1C(O)c1ncc(-c2ccc(F)cc2)[nH]1 (stereo not drawn)	none (no result: TRPM1 prom inh, LMP1 NFkB inh)
O=c1oc2ccccc2c(O)c1/C=N/c1ccccn1	LMP1 NFkB inh 50
Cc1ccc(NS(=O)(=O)c2ccc(NC(=O)CN(c3cc([N+](=O)[O-])ccc3C)S(C)(=O)=O)cc2)c(C)c1	Peg3 promoter 50
CN(C)c1cccc2c(S(=O)(=O)NC(=O)[C@H]3O[C@@H](n4cnc5c(N)ncnc54)[C@H](O)[C@@H]3O)cccc12	none (no result: TRPM1 prom inh, LMP1 NFkB inh)
COc1ccc2nc(C)cc(NCc3cccc(C(F)(F)F)c3)c2c1	TRPM1 prom inh 69
O=C(Nc1ccc(N2CCN(C(=O)c3ccccc3)CC2)cc1)c1ccc(Br)o1	none
O=C(Nc1ccc(N2CCN(C(=O)c3ccccc3)CC2)c(Cl)c1)c1ccc(Br)o1	Peg3 promoter 50.0
CC(C)(C)OC(=O)NCc1ccc(NC(=O)c2nc[nH]c2C(=O)NCCCCNC(=O)c2[nH]cnc2C(=O)Nc2ccc(CNC(=O)OC(C)(C)C)cc2)cc1	Peg3 promoter 93.3, CF NFkB block 76.6
Cn1nc2c3cc(F)ccc3n(Cc3ccc(F)cc3)cc-2c1=O	none
Cc1cccc(Cn2nnc3c2C(=O)c2ccccc2C3=O)c1	CF NFkB block 62.0
CSc1ccc(-c2ccc3c(c2)c(Sc2ccccc2)c(-c2ccccc2)n3C)cc1	none (no result: KKLEB tox, Peg3 promoter, TRPM1 prom inh, LMP1 NFkB inh, CF NFkB block)
COC(=O)[C@@]12C[C@@H](CC(=O)NCc3cccc(C(F)(F)F)c3)C(=O)N(CCc3ccc(OC)c(OC)c3)C1=CCC(C)(C)C2	none (no result: KKLEB tox, Peg3 promoter, TRPM1 prom inh, LMP1 NFkB inh, CF NFkB block)
Cc1sc(-n2c(C)cc(/C=C3\SC(=S)NC3=O)c2C)c(C#N)c1C	Peg3 promoter 75
O=C(Nc1ccc(F)cc1)NC1(C(=O)NCc2ccco2)CCCCC1	KKLEB tox -79.1
CC(=O)OCC(=O)[C@@]12OC3(CCCC3)O[C@@H]1C[C@H]1[C@@H]3CCC4=CC(=O)C=C[C@]4(C)[C@@]3(F)[C@@H](O)C[C@@]12C	CF NFkB block 82
CCOC(=O)N1CCN(C(=O)C2CCC(=O)N(Cc3ccccc3OC)C2)CC1 (stereo not drawn)	LMP1 NFkB inh 46 (no result: TRPM1 prom inh)
CCCNC(=O)C1(C)CCCN(Cc2cccc(Oc3ccccc3)c2)C1 (stereo not drawn)	none (no result: TRPM1 prom inh, LMP1 NFkB inh)
CC1(C(=O)NS(=O)(=O)c2ccc(C#N)cc2)CCN1C(=O)CC1CCCCC1 (stereo not drawn)	none (no result: TRPM1 prom inh, LMP1 NFkB inh)
CC(C)(C)c1ccc(-c2cnco2)cc1	none
C=CCOC(=O)COc1ccc2c3c(c(=O)oc2c1)CCCC3	none (no result: TRPM1 prom inh)
CC1(C(=O)NCc2cccc3ccccc23)CCN1Cc1ccc(OC(F)(F)F)cc1 (stereo not drawn)	none (no result: TRPM1 prom inh, LMP1 NFkB inh)
COc1cc(OC)nc(Nc2nc(C(N)Cc3ccc(Cl)cc3)cs2)n1 (stereo not drawn)	Peg3 promoter 99 (no result: TRPM1 prom inh, LMP1 NFkB inh)
COc1cc(CN2CCCC(N3CCN(c4ccccc4C)CC3)C2)cc(Cl)c1O (stereo not drawn)	LMP1 NFkB inh 77.6
CC1(C(=O)NC2CCCCC2)CCC(=O)N1CC(F)(F)F (stereo not drawn)	none (no result: TRPM1 prom inh, LMP1 NFkB inh)
COC(=O)[C@@]1(Cc2ccc(OC)cc2)[C@H]2c3cc(C(=O)N4CCCC4)n(Cc4ccccc4)c3C[C@H]2CN1C(=O)c1ccccc1	none (no result: KKLEB tox, Peg3 promoter, TRPM1 prom inh, LMP1 NFkB inh, CF NFkB block)
N#Cc1c(NCCN)nc(-c2ccccc2)c2c1CCCC2	Peg3 promoter 66.5
O=C(N/N=C/c1cc(Br)ccc1O)C(=O)Nc1ccccc1OC(F)(F)C(F)F	Peg3 promoter 57.4, TRPM1 prom inh 65.5
Cc1ccc(-n2nnnc2Sc2nc([N+](=O)[O-])nn2C)cc1	none
O=C(Nc1c(F)cccc1F)c1cnc(N2CCN(c3ccccn3)CC2)c2ccccc12	Peg3 promoter 72.5
C[C@@H]1CNC(=O)c2c(C(=O)N[C@H](C)c3ccccc3)ncn21	none (no result: TRPM1 prom inh)
CC(C)C(N)c1csc(NC(=O)Nc2ccccc2C(C)(C)C)n1 (stereo not drawn)	none (no result: TRPM1 prom inh, LMP1 NFkB inh)
CCOC(=O)Cn1ccc2cc(S(=O)(=O)N3CCCC3)ccc21	none (no result: TRPM1 prom inh)
CCOc1ccc(NC2=CC(=O)C(=O)c3ccccc32)cc1	TRPM1 prom inh 102, CF NFkB block 80
COc1cccc(CN2CCC2(C)C(=O)Nc2cccc(Oc3ccccc3)c2)c1F (stereo not drawn)	Peg3 promoter 52.0 (no result: TRPM1 prom inh, LMP1 NFkB inh)
Cc1nc2ccc3nc(NC(=O)c4ccc5c(c4)OCCO5)sc3c2s1	none
COCOc1cc(O)c(C(=O)/C=C/c2ccccc2)c(OCOC)c1	Peg3 promoter 95
O=C(CC1Nc2ccccc2NC1=O)Nc1ccc2c(c1)OCO2 (stereo not drawn)	none
CC1=CC(C)(C)N=C(Nc2nc(C)c3cc(C)cc(C)c3n2)N1	Peg3 promoter 61
Cc1ccc(OCC(=O)OCC(=O)NC2CCS(=O)(=O)C2)cc1C (stereo not drawn)	none (no result: TRPM1 prom inh)
CC(C)Cn1c(/C=C/c2ccccc2)nc2ccccc21	none
CCOC(=O)C1(C)CCN1C(=O)c1ccc(SC(F)(F)F)cc1 (stereo not drawn)	none (no result: TRPM1 prom inh, LMP1 NFkB inh)
CC(=O)OCC(=O)[C@@]1(O)CC[C@H]2[C@@H]3CCC4=CC(=O)C=C[C@]4(C)[C@H]3C(=O)C[C@@]21C	none (no result: TRPM1 prom inh)
Cc1cc(N)n(-c2ccc([N+](=O)[O-])cc2)n1	none
COc1cc(/C=N/NC(=O)c2ccc(COc3cc(C)ccc3C(C)C)cc2)cc(OC)c1O	HIF-2a inh 69.0
O=C(COc1ccc(Cl)cc1)N(Cc1ccccc1)c1nc(-c2ccccc2)cs1	Peg3 promoter 55
CC(C)n1nc(C(=O)OCC(=O)NCCc2ccc(S(N)(=O)=O)cc2)c2ccccc2c1=O	none
Nc1ccccc1NC(=O)c1ccccc1	LMP1 NFkB inh 44
Cn1c2c(c(=O)n(C)c1=O)C(C(F)(F)F)(C(F)(F)F)N=C(CCC1CCCCC1)N2	Peg3 promoter 58
NC(Cc1ccc(F)cc1)c1csc(Nc2ccc(C(=O)c3ccccc3)cc2)n1 (stereo not drawn)	Peg3 promoter 91.5 (no result: TRPM1 prom inh, LMP1 NFkB inh)
CNc1cncc(-c2cccc(NS(C)(=O)=O)c2)n1	none (no result: TRPM1 prom inh, LMP1 NFkB inh)
COc1ccc(-c2cc(C(=O)N3CCCC3)no2)cc1	LMP1 NFkB inh 50
Cn1cc(/C=C/c2cc[n+](C)cc2)c2cc(Cl)ccc21	Peg3 promoter 51
COc1cccc(/C=N/Nc2nc3ccccc3n3cnnc23)c1O	Peg3 promoter 71
